“And” between values parts separate entries of the source, which are not always exact repeats. Identical values can stand only once. Out of some 5,500 compounds screened, about 2,000 (36%) were called active. About 18% were inconclusive and are not listed. Cut-off read from the data, not from the text of the source: active = normalized growth mostly below about 0.91 (no sharp cut-off); inconclusive = no clear call, values can overlap the other calls; inactive = mostly above about 0.92. The list shows a part of the results.
Assay: chemical genetic growth profiling, strain panel (AID 1159580);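 note: tested at 20 µM; growth read once vehicle control cultures reached saturation at 30 °C; 1 = growth at the plate median or of vehicle wells; lower values mean less growth of the strain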
Settings: growth OD

Measured: normalized growth

Nc1nc(N)c2nc(-c3ccccc3)c(N)nc2n1
inactive: S. cerevisiae deletion strains, locus YJR075W, strain HOC1, hits give low values 1.01 | S. cerevisiae deletion strains, locus YKL009W, strain mrt4, hits give low values 1.02 | S. cerevisiae deletion strains, locus YKL068W, hits give low values 1 | S. cerevisiae deletion strains, locus YKL085W, strain MDH1 (second series), hits give low values 1.01 | S. cerevisiae deletion strains, locus YKL085W, strain MDH1, hits give low values 1.01 | S. cerevisiae deletion strains, locus YKL160W, strain elf1, hits give low values 1 | S. cerevisiae deletion strains, locus YKL190W, strain CNB1, hits give low values 1 | S. cerevisiae deletion strains, locus YKR001C, strain vps1, hits give low values 1.02 | S. cerevisiae deletion strains, locus YKR026C, strain gcn3, hits give low values 1.01 | S. cerevisiae deletion strains, locus YKR091W, strain srl3, hits give low values 0.998 | S. cerevisiae deletion strains, locus YLL001W, strain dnm1, hits give low values 1 | S. cerevisiae deletion strains, locus YLL026W, hits give low values 0.999 | S. cerevisiae deletion strains, locus YLL041C, strain sdh2, hits give low values 0.999 | S. cerevisiae deletion strains, locus YLR027C, strain aat2, hits give low values 1.01 | S. cerevisiae deletion strains, locus YLR039C, strain RIC1, hits give low values 1.04 | S. cerevisiae deletion strains, locus YLR058C, strain SHM2, hits give low values 1 | S. cerevisiae deletion strains, locus YLR102C, strain apc9, hits give low values 1.01 | S. cerevisiae deletion strains, locus YLR113W, strain HOG1, hits give low values 1 | S. cerevisiae deletion strains, locus YLR221C, strain rsa3, hits give low values 0.975 | S. cerevisiae deletion strains, locus YLR258W, strain gsy2, hits give low values 0.999 | S. cerevisiae deletion strains, locus YLR262C, strain YPT6 (second series), hits give low values 1.02 | S. cerevisiae deletion strains, locus YLR262C, strain YPT6, hits give low values 1 | S. cerevisiae deletion strains, locus YLR268W, strain sec22, hits give low values 1.05 | S. cerevisiae deletion strains, locus YLR320W, strain mms22, hits give low values 0.99 | S. cerevisiae deletion strains, locus YLR330W, strain CHS5, hits give low values 1.01 | S. cerevisiae deletion strains, locus YLR342W, strain FKS1 (second series), hits give low values 1.02 | S. cerevisiae deletion strains, locus YLR342W, strain FKS1, hits give low values 0.996 | S. cerevisiae deletion strains, locus YLR357W, strain rsc2, hits give low values 1.01 | S. cerevisiae deletion strains, locus YLR370C, strain arc18, hits give low values 0.995 | S. cerevisiae deletion strains, locus YLR371W, strain rom2, hits give low values 1.01 | S. cerevisiae deletion strains, locus YLR384C, strain iki3, hits give low values 1.01 | S. cerevisiae deletion strains, locus YLR418C, strain cdc73, hits give low values 0.972 | S. cerevisiae deletion strains, locus YML016C, strain PPZ1, hits give low values 0.999 | S. cerevisiae deletion strains, locus YML032C, strain rad52, hits give low values 1.02 | S. cerevisiae deletion strains, locus YML120C, strain ndi1, hits give low values 1.02 | S. cerevisiae deletion strains, locus YML124C, strain tub3, hits give low values 1.01 | S. cerevisiae deletion strains, locus YMR058W, strain fet3, hits give low values 1.01 | S. cerevisiae deletion strains, locus YMR078C, strain ctf18, hits give low values 1 | S. cerevisiae deletion strains, locus YMR125W, strain sto1, hits give low values 1 | S. cerevisiae deletion strains, locus YMR129W, hits give low values 0.998 | S. cerevisiae deletion strains, locus YMR205C, strain PFK2, hits give low values 1.01 | S. cerevisiae deletion strains, locus YMR223W, strain ubp8, hits give low values 0.994 | S. cerevisiae deletion strains, locus YMR231W, strain pep5, hits give low values 0.997 | S. cerevisiae deletion strains, locus YMR263W, strain SAP30, hits give low values 1 and 0.995 | S. cerevisiae deletion strains, locus YMR307W, strain GAS1, hits give low values 1.04 and 1.01 | S. cerevisiae deletion strains, locus YNL067W, strain RPL9B, hits give low values 0.995 | S. cerevisiae deletion strains, locus YNL071W, strain lat1, hits give low values 0.996 | S. cerevisiae deletion strains, locus YNL153C, strain GIM3, hits give low values 1 | S. cerevisiae deletion strains, locus YNL175C, strain NOP13, hits give low values 0.987 | S. cerevisiae deletion strains, locus YNL183C, strain NPR1, hits give low values 0.933 | S. cerevisiae deletion strains, locus YNL197C, strain WHI3, hits give low values 0.967 | S. cerevisiae deletion strains, locus YNL209W, strain ssb2, hits give low values 1 | S. cerevisiae deletion strains, locus YNL224C, strain SQS1, hits give low values 0.995 | S. cerevisiae deletion strains, locus YNL233W, strain BNI4, hits give low values 1 | S. cerevisiae deletion strains, locus YNL248C, strain rpa49, hits give low values 0.969 | S. cerevisiae deletion strains, locus YNL250W, strain rad50, hits give low values 1 | S. cerevisiae deletion strains, locus YNL271C, strain bni1, hits give low values 1.01 | S. cerevisiae deletion strains, locus YNL298W, strain CLA4, hits give low values 1.03 | S. cerevisiae deletion strains, locus YNL307C, strain MCK1, hits give low values 1.01 | S. cerevisiae deletion strains, locus YNL322C, strain KRE1 (second series), hits give low values 1.01 | S. cerevisiae deletion strains, locus YNL322C, strain KRE1, hits give low values 1 | S. cerevisiae deletion strains, locus YNR049C, strain mso1, hits give low values 0.993 | S. cerevisiae deletion strains, locus YNR052C, strain pop2, hits give low values 1.01 | S. cerevisiae deletion strains, locus YOL006C, strain TOP1, hits give low values 1.02 | S. cerevisiae deletion strains, locus YOL012C, strain htz1 0.947 | S. cerevisiae deletion strains, locus YOL147C, strain pex11, hits give low values 1.01 | S. cerevisiae deletion strains, locus YOR001W, strain rrp6, hits give low values 1.01 | S. cerevisiae deletion strains, locus YOR061W, strain CKA2, hits give low values 0.999 | S. cerevisiae deletion strains, locus YOR069W, strain VPS5, hits give low values 1 | S. cerevisiae deletion strains, locus YOR070C, strain gyp1, hits give low values 0.991 | S. cerevisiae deletion strains, locus YOR080W, strain dia2, hits give low values 1.01 | S. cerevisiae deletion strains, locus YOR083W, strain WHI5 (second series), hits give low values 0.969 | S. cerevisiae deletion strains, locus YOR083W, strain WHI5, hits give low values 0.989 | S. cerevisiae deletion strains, locus YOR106W, strain vam3, hits give low values 1.02 | S. cerevisiae deletion strains, locus YOR136W, strain idh2, hits give low values 0.993 | S. cerevisiae deletion strains, locus YOR144C, strain elg1, hits give low values 1.01 | S. cerevisiae deletion strains, locus YOR184W, strain ser1, hits give low values 0.98 | S. cerevisiae deletion strains, locus YOR231W, strain MKK1, hits give low values 1.01 | S. cerevisiae deletion strains, locus YOR265W, strain rbl2, hits give low values 0.996 | S. cerevisiae deletion strains, locus YOR270C, strain vph1, hits give low values 1.01 | S. cerevisiae deletion strains, locus YOR290C, strain snf2, hits give low values 0.991 | S. cerevisiae deletion strains, locus YOR316C, strain cot1, hits give low values 1.01 | S. cerevisiae deletion strains, locus YPL051W, strain arl3, hits give low values 0.993 | S. cerevisiae deletion strains, locus YPL055C, strain LGE1, hits give low values 1.02 | S. cerevisiae deletion strains, locus YPL078C, strain atp4, hits give low values 1.01 | S. cerevisiae deletion strains, locus YPL106C, strain sse1, hits give low values 0.995 | S. cerevisiae deletion strains, locus YPL240C, strain hsp82, hits give low values 1 | S. cerevisiae deletion strains, locus YPL241C, strain CIN2, hits give low values 1 and 0.998 | S. cerevisiae deletion strains, locus YPL256C, strain CLN2, hits give low values 0.99 | S. cerevisiae deletion strains, locus YPR119W, strain clb2, hits give low values 1 | S. cerevisiae deletion strains, locus YPR141C, strain kar3, hits give low values 1.01 | S. cerevisiae deletion strains, locus YPR163C, strain tif3, hits give low values 1.02 | S. cerevisiae deletion strains, locus YPR167C, strain met16, hits give low values 1.01 | S. cerevisiae deletion strains, strain wtn01, hits give low values 1.01 | S. cerevisiae strains, strain wild type, hits give low values 0.997

From PubChem BioAssay AID1159580 (chemical genetic matrix, 2015)
